{
  "source": "the supplement of paper PMC10127200",
  "note": "Counter-ions that a name gives are not always drawn.",
  "data": [
    {"tested_on": "FB", "assay": "Euclidean distance of Cell Painting phenotypic profile (signed KS, 77 features) to DMSO centroid (dimensionless distance); higher = stronger phenotypic change vs DMSO (phenoactivity)", "conditions": "48 h; 5 or 10 uM (library dependent)", "outline": "(§1)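 Harmony extracted 77 features from 20X confocal images (9 fields/well) of stained cells, scoring each as a signed Kolmogorov-Smirnov statistic against same-plate vehicle wells. The cells, five cancer lines and a healthy fibroblast line, had received library compounds for 48 h at 10 or 5 uM depending on library, with 0.1% DMSO final. Phenoactivity is the Euclidean distance from each plate-position-corrected, correlation-weighted, top-dose replicate-averaged profile to the median vehicle profile.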", "values": [
      {"smiles": "Cn1c(CCCCCCC(=O)NO)nc2cc(N(CCCl)CCCl)ccc21", "note": "[Tinostamustine(EDO-S101)]", "Euclidean distance": 2.57},
      {"smiles": "O=C1CC[C@@]2(O)[C@H]3Cc4ccc(O)c5c4[C@@]2(CCN3CC2CC2)[C@H]1O5", "note": "[Naltrexone HCl]", "Euclidean distance": 0.982},
      {"smiles": "Cc1cccc(Cc2c[nH]cn2)c1C", "note": "[Detomidine HCl]", "Euclidean distance": 0.994},
      {"smiles": "CNCC(O)c1ccc(O)cc1", "note": "(stereo not given) [Synephrine HCl]", "Euclidean distance": 0.485},
      {"smiles": "Clc1ccc(C(OCCN2CCCCC2)c2ccccc2)cc1", "note": "(stereo not given) [Cloperastine hydrochloride]", "Euclidean distance": 0.914},
      {"smiles": "COc1cc(OC)c(OC)cc1C=O", "note": "[Asaraldehyde]", "Euclidean distance": 1.31},
      {"smiles": "Oc1cccc2cccnc12", "note": "[8-Hydroxyquinoline]", "Euclidean distance": 6.09},
      {"smiles": "Cc1cc(C(C#N)c2ccc(Cl)cc2)c(Cl)cc1NC(=O)c1cc(I)cc(I)c1O", "note": "(stereo not given) [Closantel]", "Euclidean distance": 0.654},
      {"smiles": "O=P(O)(NCCCl)NCCCl", "note": "[Palifosfamide]", "Euclidean distance": 1.11},
      {"smiles": "C[C@]12CCC(=O)C[C@@H]1CC[C@@H]1[C@@H]2CC[C@]2(C)[C@@H](O)CC[C@@H]12", "note": "[Dihydrotestosterone(DHT)]", "Euclidean distance": 0.775},
      {"smiles": "O=c1ccc2ccc3occc3c2o1", "note": "[Isopsoralen]", "Euclidean distance": 1.02},
      {"smiles": "CC(C)[N+](C)(CCC(C(N)=O)(c1ccccc1)c1ccccc1)C(C)C", "note": "[Isopropamide Iodide]", "Euclidean distance": 1.25},
      {"smiles": "CCCCCc1cc(O)cc(O)c1", "note": "[Olivetol]", "Euclidean distance": 0.7},
      {"smiles": "NCC(O)c1ccc(O)cc1", "note": "(stereo not given) [(+.-)-Octopamine HCl]", "Euclidean distance": 0.934},
      {"smiles": "C[C@H]1CC(=O)C[C@@H]2CC[C@H]3[C@@H]4CC[C@H](O)[C@@]4(C)CC[C@@H]3[C@]21C", "note": "[Mesterolone]", "Euclidean distance": 1.08},
      {"smiles": "O=[N+]([O-])c1ncc[nH]1", "note": "[Azomycin]", "Euclidean distance": 1.09},
      {"smiles": "COCC1(CO)C(=O)C2CCN1CC2", "note": "(stereo not given)", "Euclidean distance": 3.41},
      {"smiles": "CN1c2ccccc2C(NCCCCCCC(=O)O)c2ccc(Cl)cc2S1(=O)=O", "note": "(stereo not given) [Tianeptine sodium]", "Euclidean distance": 1.05},
      {"smiles": "CN1C[C@H](C(=O)N[C@]2(C)O[C@@]3(O)[C@@H]4CCCN4C(=O)[C@H](Cc4ccccc4)N3C2=O)C[C@@H]2c3cccc4[nH]cc(c34)C[C@H]21", "note": "[Dihydroergotamine Mesylate]", "Euclidean distance": 1.05},
      {"smiles": "NCCc1c[nH]c2ccc(O)cc12", "note": "[Serotonin HCl]", "Euclidean distance": 1.12},
      {"smiles": "CCC(=O)O[C@H]1CC[C@H]2[C@@H]3CC[C@H]4CC(=O)[C@H](C)C[C@]4(C)[C@H]3CC[C@]12C", "note": "[Drostanolone Propionate]", "Euclidean distance": 0.585},
      {"smiles": "CC(=O)NC1CCSC1=O", "note": "(stereo not given) [Citiolone]", "Euclidean distance": 1.06},
      {"smiles": "CN1CCC(C(=O)c2cccc(NC(=O)c3c(F)cc(F)cc3F)n2)CC1", "note": "[Lasmiditan succinate]", "Euclidean distance": 0.918},
      {"smiles": "C[N+]1(C)[C@@H]2C[C@@H](OC(=O)[C@H](CO)c3ccccc3)C[C@H]1[C@@H]1O[C@@H]12", "note": "[Methscopolamine]", "Euclidean distance": 0.773},
      {"smiles": "CC(=O)[C@H]1CC[C@H]2[C@@H]3CC[C@H]4C[C@H](O)CC[C@]4(C)[C@H]3CC[C@]12C", "note": "[Allopregnanolone]", "Euclidean distance": 1.22},
      {"smiles": "NC(=O)CN1CCCC1=O", "note": "[Piracetam]", "Euclidean distance": 1.08},
      {"smiles": "O=[N+]([O-])O[C@@H]1CO[C@H]2[C@@H]1OC[C@@H]2O", "note": "[Isosorbide Mononitrate]", "Euclidean distance": 0.9},
      {"smiles": "C=C1[C@@H](C)[C@H]2[C@H](Cc3ccccc3)NC(=O)[C@]23[C@H](OC(C)=O)/C=C/[C@@](C)(O)C(=O)[C@@H](C)C/C=C/[C@H]3[C@@H]1O", "note": "[Cytochalasin D]", "Euclidean distance": 4.07},
      {"smiles": "C=C(C)[C@H]1Cc2c(ccc3c2O[C@@H]2COc4cc(OC)c(OC)cc4[C@@H]2C3=O)O1", "note": "[Rotenone (Barbasco)]", "Euclidean distance": 2.77},
      {"smiles": "Cc1cccc(C)c1NC1=NCCCS1", "note": "[Xylazine]", "Euclidean distance": 0.632},
      {"smiles": "CC(=O)Nc1ccc(OC[C@](C)(O)C(=O)Nc2ccc([N+](=O)[O-])c(C(F)(F)F)c2)cc1", "note": "[Andarine]", "Euclidean distance": 0.758},
      {"smiles": "CC1(C)S[C@@H]2[C@H](N)C(=O)N2[C@H]1C(=O)O", "note": "[6-Aminopenicillanic acid]", "Euclidean distance": 0.903},
      {"smiles": "Cc1ccc(/N=C/N(C)/C=N/c2ccc(C)cc2C)c(C)c1", "note": "[Amitraz]", "Euclidean distance": 0.718},
      {"smiles": "COC1=C[C@@H]2[C@@H]3Cc4ccc(OC)c(O)c4[C@]2(CCN3C)CC1=O", "note": "[Sinomenine hydrochloride]", "Euclidean distance": 1.15},
      {"smiles": "CC(C)(C)c1cc(C=C(C#N)C#N)cc(Br)c1O", "Euclidean distance": 1.1}
    ]},
    {"tested_on": "HEPG2", "assay": "Euclidean distance of Cell Painting phenotypic profile (signed KS, 77 features) to DMSO centroid (dimensionless distance); higher = stronger phenotypic change vs DMSO (phenoactivity)", "conditions": "48 h; 5 or 10 uM (library dependent)", "outline": "as §1", "values": [
      {"smiles": "Cn1c(CCCCCCC(=O)NO)nc2cc(N(CCCl)CCCl)ccc21", "note": "[Tinostamustine(EDO-S101)]", "Euclidean distance": 2.74},
      {"smiles": "O=C1CC[C@@]2(O)[C@H]3Cc4ccc(O)c5c4[C@@]2(CCN3CC2CC2)[C@H]1O5", "note": "[Naltrexone HCl]", "Euclidean distance": 1.84},
      {"smiles": "Cc1cccc(Cc2c[nH]cn2)c1C", "note": "[Detomidine HCl]", "Euclidean distance": 1.89},
      {"smiles": "CNCC(O)c1ccc(O)cc1", "note": "(stereo not given) [Synephrine HCl]", "Euclidean distance": 0.371},
      {"smiles": "Clc1ccc(C(OCCN2CCCCC2)c2ccccc2)cc1", "note": "(stereo not given) [Cloperastine hydrochloride]", "Euclidean distance": 1.43},
      {"smiles": "COc1cc(OC)c(OC)cc1C=O", "note": "[Asaraldehyde]", "Euclidean distance": 1.73},
      {"smiles": "Oc1cccc2cccnc12", "note": "[8-Hydroxyquinoline]", "Euclidean distance": 1.99},
      {"smiles": "Cc1cc(C(C#N)c2ccc(Cl)cc2)c(Cl)cc1NC(=O)c1cc(I)cc(I)c1O", "note": "(stereo not given) [Closantel]", "Euclidean distance": 0.749},
      {"smiles": "O=P(O)(NCCCl)NCCCl", "note": "[Palifosfamide]", "Euclidean distance": 0.698},
      {"smiles": "C[C@]12CCC(=O)C[C@@H]1CC[C@@H]1[C@@H]2CC[C@]2(C)[C@@H](O)CC[C@@H]12", "note": "[Dihydrotestosterone(DHT)]", "Euclidean distance": 0.429},
      {"smiles": "O=c1ccc2ccc3occc3c2o1", "note": "[Isopsoralen]", "Euclidean distance": 0.495},
      {"smiles": "CC(C)[N+](C)(CCC(C(N)=O)(c1ccccc1)c1ccccc1)C(C)C", "note": "[Isopropamide Iodide]", "Euclidean distance": 0.717},
      {"smiles": "CCCCCc1cc(O)cc(O)c1", "note": "[Olivetol]", "Euclidean distance": 0.393},
      {"smiles": "NCC(O)c1ccc(O)cc1", "note": "(stereo not given) [(+.-)-Octopamine HCl]", "Euclidean distance": 0.45},
      {"smiles": "C[C@H]1CC(=O)C[C@@H]2CC[C@H]3[C@@H]4CC[C@H](O)[C@@]4(C)CC[C@@H]3[C@]21C", "note": "[Mesterolone]", "Euclidean distance": 0.446},
      {"smiles": "O=[N+]([O-])c1ncc[nH]1", "note": "[Azomycin]", "Euclidean distance": 1.54},
      {"smiles": "COCC1(CO)C(=O)C2CCN1CC2", "note": "(stereo not given)", "Euclidean distance": 2.42},
      {"smiles": "CN1c2ccccc2C(NCCCCCCC(=O)O)c2ccc(Cl)cc2S1(=O)=O", "note": "(stereo not given) [Tianeptine sodium]", "Euclidean distance": 0.471},
      {"smiles": "CN1C[C@H](C(=O)N[C@]2(C)O[C@@]3(O)[C@@H]4CCCN4C(=O)[C@H](Cc4ccccc4)N3C2=O)C[C@@H]2c3cccc4[nH]cc(c34)C[C@H]21", "note": "[Dihydroergotamine Mesylate]", "Euclidean distance": 1.1},
      {"smiles": "NCCc1c[nH]c2ccc(O)cc12", "note": "[Serotonin HCl]", "Euclidean distance": 0.38},
      {"smiles": "CCC(=O)O[C@H]1CC[C@H]2[C@@H]3CC[C@H]4CC(=O)[C@H](C)C[C@]4(C)[C@H]3CC[C@]12C", "note": "[Drostanolone Propionate]", "Euclidean distance": 1.34},
      {"smiles": "CC(=O)NC1CCSC1=O", "note": "(stereo not given) [Citiolone]", "Euclidean distance": 0.461},
      {"smiles": "CN1CCC(C(=O)c2cccc(NC(=O)c3c(F)cc(F)cc3F)n2)CC1", "note": "[Lasmiditan succinate]", "Euclidean distance": 0.782},
      {"smiles": "C[N+]1(C)[C@@H]2C[C@@H](OC(=O)[C@H](CO)c3ccccc3)C[C@H]1[C@@H]1O[C@@H]12", "note": "[Methscopolamine]", "Euclidean distance": 0.666},
      {"smiles": "CC(=O)[C@H]1CC[C@H]2[C@@H]3CC[C@H]4C[C@H](O)CC[C@]4(C)[C@H]3CC[C@]12C", "note": "[Allopregnanolone]", "Euclidean distance": 0.709},
      {"smiles": "NC(=O)CN1CCCC1=O", "note": "[Piracetam]", "Euclidean distance": 0.792},
      {"smiles": "O=[N+]([O-])O[C@@H]1CO[C@H]2[C@@H]1OC[C@@H]2O", "note": "[Isosorbide Mononitrate]", "Euclidean distance": 0.868},
      {"smiles": "C=C1[C@@H](C)[C@H]2[C@H](Cc3ccccc3)NC(=O)[C@]23[C@H](OC(C)=O)/C=C/[C@@](C)(O)C(=O)[C@@H](C)C/C=C/[C@H]3[C@@H]1O", "note": "[Cytochalasin D]", "Euclidean distance": 2.24},
      {"smiles": "C=C(C)[C@H]1Cc2c(ccc3c2O[C@@H]2COc4cc(OC)c(OC)cc4[C@@H]2C3=O)O1", "note": "[Rotenone (Barbasco)]", "Euclidean distance": 2.94},
      {"smiles": "Cc1cccc(C)c1NC1=NCCCS1", "note": "[Xylazine]", "Euclidean distance": 0.887},
      {"smiles": "CC(=O)Nc1ccc(OC[C@](C)(O)C(=O)Nc2ccc([N+](=O)[O-])c(C(F)(F)F)c2)cc1", "note": "[Andarine]", "Euclidean distance": 0.703},
      {"smiles": "CC1(C)S[C@@H]2[C@H](N)C(=O)N2[C@H]1C(=O)O", "note": "[6-Aminopenicillanic acid]", "Euclidean distance": 0.75},
      {"smiles": "Cc1ccc(/N=C/N(C)/C=N/c2ccc(C)cc2C)c(C)c1", "note": "[Amitraz]", "Euclidean distance": 0.47},
      {"smiles": "COC1=C[C@@H]2[C@@H]3Cc4ccc(OC)c(O)c4[C@]2(CCN3C)CC1=O", "note": "[Sinomenine hydrochloride]", "Euclidean distance": 0.751},
      {"smiles": "CC(C)(C)c1cc(C=C(C#N)C#N)cc(Br)c1O", "Euclidean distance": 1.39}
    ]}
  ]
}
